The full ranking holds about 33,000 sequences; the median of “E-score (-0.5 to 0.5)” is about -0.011, and the highest 2% start at about 0.28. The sample as a whole holds a higher share of the highest values than the screen did.
These sequences were tested against T1, Gcr1 (UniProt P07261) (assay: PBM E-score (8-mer binding enrichment) (E-score (-0.5 to 0.5)); higher = stronger / more preferred TF binding). Conditions: protein concentration: 100 nM; construct: GST-full length.
T1 sequence: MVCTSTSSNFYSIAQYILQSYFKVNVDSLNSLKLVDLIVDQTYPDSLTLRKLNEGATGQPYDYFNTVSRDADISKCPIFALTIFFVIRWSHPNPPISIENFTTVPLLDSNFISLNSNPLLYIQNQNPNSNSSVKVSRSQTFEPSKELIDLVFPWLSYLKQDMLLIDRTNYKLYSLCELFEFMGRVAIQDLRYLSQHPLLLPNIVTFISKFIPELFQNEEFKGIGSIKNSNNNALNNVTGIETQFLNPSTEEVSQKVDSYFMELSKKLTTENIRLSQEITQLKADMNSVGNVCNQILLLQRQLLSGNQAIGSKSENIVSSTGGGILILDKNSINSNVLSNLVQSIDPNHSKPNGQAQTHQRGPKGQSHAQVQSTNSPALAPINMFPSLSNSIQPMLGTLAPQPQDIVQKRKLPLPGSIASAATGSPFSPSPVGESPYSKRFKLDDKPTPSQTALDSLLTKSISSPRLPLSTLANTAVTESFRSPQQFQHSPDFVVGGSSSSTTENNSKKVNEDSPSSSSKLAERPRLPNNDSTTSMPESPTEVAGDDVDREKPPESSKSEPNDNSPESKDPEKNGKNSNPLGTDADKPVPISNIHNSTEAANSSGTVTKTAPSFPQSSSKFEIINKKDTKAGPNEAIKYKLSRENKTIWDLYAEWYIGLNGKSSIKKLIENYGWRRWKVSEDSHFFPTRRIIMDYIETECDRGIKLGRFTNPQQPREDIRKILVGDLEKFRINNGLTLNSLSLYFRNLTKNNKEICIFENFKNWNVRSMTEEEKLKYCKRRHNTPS
Procedure, shortened: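 GST-tagged yeast TFs (full-length or DNA-binding domain) were made by PURExpress in vitro transcription/translation and applied at about 100-200 nM to universal all-10-mer Agilent arrays. The arrays were made double-stranded by primer extension, on fresh or once-stripped slides. Bound protein was detected with fluorescent anti-GST, and scans were normalised with masliner. Each ungapped eight-base word, pooled with its reverse complement, received an E-score (modified Wilcoxon-Mann-Whitney statistic) from the Universal PBM Analysis Suite.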

Sequence | PBM E-score
CGGGCACC | 0.376
CGCATCTA | 0.204
GCACCATA | 0.228
CGCTGAGC | 0.0119
CGCGAGTC | -0.109
GGGACCTA | 0.0741
AATGCTAC | -0.0602
CCGGATTA | -0.0163
ACTGGGAT | 0.0877
CGCGGCTC | 0.117
ACGTAGCA | -0.079
GAGAAGCA | 0.111
AGCGTCTG | 0.175
AGCATCTG | 0.115
CAGCCACG | 0.12
CGGAGCAG | 0.0182
AGTCTGCA | -0.179
AGTGGCTC | 0.218
ACTCACCC | -0.126
AGCAACCA | 0.349
AGTCCGGA | 0.0284
CGCGCATC | 0.252
CCGGCAGG | -0.253
TGATCCCA | 0.065
GAGGAACA | -0.193
GACCACTA | 0.179

Sequence | PBM E-score
CTCTGGAA | 0.256
GCGGAACC | 0.341
ACCTATCC | 0.0168
TAACTGGA | 0.225
CGGAGTAC | -0.243
CGTAAGAA | -0.113
AGGCTCGC | -0.213
CGGCAACC | 0.29
GGATCCAA | 0.299
ATTAGGCC | -0.116
CATTAGGC | -0.0378
AGAGCCAA | -0.13
AAAGAGAA | 0.022
CACGCCGC | 0.151
GAAGCCGA | 0.401
CCCTTGCA | -0.097
AAGAGGCG | 0.0559
AAAGGAAG | 0.361
CGCATCCA | 0.323
CTGTGGGC | 0.0855
GCGCTTCA | -0.0425
CGAGTAGC | -0.018
GGTAGCAC | 0.0683
CAGGAAGC | 0.434
CTCGGGGC | -0.101
GTACTTTA | 0.107

Sequence | PBM E-score
GGCGTCCA | 0.436
ATACGTAT | 0.284
TCTAAGAA | 0.0856
ACACAAGG | -0.0735
AGTGGTAG | 0.318
ACAGCGGT | -0.219
AGCATCCG | 0.372
CGAACCAC | 0.0103
CCGATTCA | -0.00017
CCACCCTC | -0.00165
AAGCACCC | 0.283
CCAGCTGC | 0.218
CACCATAC | 0.0726
GTCAGAAA | 0.0237
GCACCACC | -0.0802
ACGGTATC | -0.0774
ACTGCCAA | 0.0668
AGTTCGAA | -0.0147
GGAACCCC | 0.394
ACTTGACT | -0.0523
CGTCGGTA | -0.15
GACAAGAC | 0.0539
TTCCAGAA | 0.287
CGCTTCCG | 0.291
CACAGCTA | -0.0538
CGTAAGAG | -0.199

Sequence | PBM E-score
GCCCGCCC | 0.0747
AAGGAAGG | -0.0778
ATATAGAG | 0.133
AGGCCGCC | 0.292
CGGGAACG | -0.0928
ATGGCGGC | 0.0606
AGTGGAAG | 0.442
ATCCCCCG | 0.175
CGGCGCCG | 0.113
ACAGCCAC | -0.00306
GGCTTCTA | 0.297
CTTTTTGA | 0.115
GGGTGCCA | 0.414
ACAGGAAC | 0.144
AGGCTTCG | 0.00576
AGGCTACC | 0.0739
AATCCAGA | 0.259
ATGTTCCG | -0.119
ATTAGACG | 0.295
AGGCACTA | -0.113
CGAACCAA | -0.0751
CATGCGGC | -0.0307
GGCTTCAC | -0.14
TGGACCCA | 0.104
CCCAGCTA | -0.0278
CGCCCCGA | -0.0435

Sequence | PBM E-score
AGCTTCAA | 0.0987
GAATGGAA | 0.225
ACTCTAAT | -0.029
CTTCCTAC | 0.18
CCTCCCCG | 0.0903
CTGCGCCA | -0.135
ATAGTAGC | 0.286
TATGAAAA | 0.131
CGTGAGGC | -0.0867
GGTAGATA | 0.00026
CGGGCGGC | 0.0469
CTGCACAG | -0.0453
CCCTTCCA | -0.0993
AAATTGTG | -0.0559
CGTCTCCA | 0.284
CTCCCAAG | 0.0273
CTTATAAG | -0.0238
CTAGCACC | 0.31
AGGGATGC | 0.098
AGCGTCCA | 0.437
ACATTACA | 0.178
CCACTATC | 0.368
CGGCATCC | 0.444
GATGCGGA | 0.033
CAATGGCA | -0.159
AGCGAGCA | -0.108

Sequence | PBM E-score
CGGCAGCA | -0.0108
TCCCACGA | 0.244
ACCAGATA | 0.0838
CAATTCCA | 0.0815
ATACGTAC | -0.00136
AGCACCAC | 0.235
CAGATTCA | -0.0169
AAAAGCCC | -0.194
ATTTTAGC | 0.0912
CACAGAGG | -0.185
CAATTGGG | -0.0107
TATTGCCA | 0.00643
AAGAAAAT | 0.304
CAGTACCA | 0.0486
GGCAGCCC | 0.324
GAAGAGAA | 0.0371
GGATCCCA | 0.391
ACTGCCAC | 0.101
AGGCGCCG | 0.354
CCATCCTA | 0.0473
CACTGGAG | -0.0119
CAGGAAGA | 0.0842
AACCATAG | -0.00302
GGGGGAGA | -0.233
AGAGCAGG | 0.0116
AGCGCCCG | 0.272

Sequence | PBM E-score
GGTCGGAC | -0.206
CATTGAAC | 0.0331
AACAGACC | -0.179
AAAATGGA | 0.142
CCGCAACC | 0.316
GCTTCTCC | 0.27
ATAGGATC | 0.158
GTATGCGA | 0.291
CCACTTCC | 0.305
AGAAGCCA | 0.362
CAAGTCAA | -0.0468
GAGCGAAC | -0.28
TACCTAAA | 0.0795
GGGCGCGA | 0.187
GGAATCTA | 0.357
GCTTCCAC | 0.42
GGCGCCAA | 0.377
AGCAGCTA | 0.273
GTCACCAA | 0.0813
AAGTTGCG | 0.211

— the supplement of paper PMC3334620
